Source: PubChem BioAssay (Tox21)
Inconclusive results are not listed. The source made the active and inactive calls. Unless noted, the call rests on the fitted dose curve; in most records, active means well fitted curve in the direction sought with a large enough effect in the repeat runs; inconclusive means weak or mixed curves; inactive means no such curve, though single readings can be large; an effect the other way counts as inactive or inconclusive.

Legend:
[1] = A CellTox Green Cytotoxicity Assay to monitor cytotoxicity in HepG2 cells - 0 hour (AID 1224882); further: nearly all actives have a fitted effect of over 35% in size
In short: (§1)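 Measurements at 0, 8, 16, 24, 32 and 40 h of treatment captured CellTox Green fluorescence in HepG2 cells that had been co-plated with reagent and preincubated 5 h at 37 C/5% CO2.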

[2] = A CellTox Green Cytotoxicity Assay to monitor cytotoxicity in HepG2 cells - 32 hour (AID 1224883); further: nearly all actives have a fitted effect of over 50% in size; further: potency means the concentration at half of the fitted maximal effect
In short: as §1

[3] = qHTS RealTime-Glo MT Cell Viability Assay in HepG2 cells - 16 hour (AID 1224885); further: nearly all actives have a fitted effect of over 50% in size
In short: (§2)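 HepG2 suspension premixed with RealTime-Glo reagents is plated at 600 cells per well and left 5 h at 37 C/5% CO2. Compounds in DMSO then go in, and bioluminescence reflecting viable cell number is recorded over 40 h.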

[4] = qHTS RealTime-Glo MT Cell Viability Assay in HEK293 cells - 24 hour (AID 1224886); further: nearly all actives have a fitted effect of over 50% in size; further: potency means the concentration at half of the fitted maximal effect
In short: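 Reads taken at 0, 8, 16, 24, 32 and 40 h from the same wells. HEK293 cells (600/well) carried RealTime-Glo reagents from seeding, with compound added after a 5 h settle at 37 C.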

[5] = qHTS RealTime-Glo MT Cell Viability Assay in HEK293 cells - 8 hour (AID 1224887); further: nearly all actives have a fitted effect of over 50% in size; further: potency means the concentration at half of the fitted maximal effect
In short: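 HEK293 + NanoLuc + prosubstrate, 600 cells/well; 5 h, 37 C/5% CO2; compound 23 nL in DMSO by pintool; 37 C; luminescence read at 0, 8, 16, 24, 32 and 40 h time points.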

[6] = A CellTox Green Cytotoxicity Assay to monitor cytotoxicity in HEK293 cells - 16 hour (AID 1224888); further: nearly all actives have a fitted effect of over 35% in size; further: potency means the concentration at half of the fitted maximal effect
In short: (§3)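 Tox21 screen in HEK293: membrane-impermeant cyanine dye fluoresces on binding dead-cell DNA; compound pinned 5 h post-seeding, plates held at 37 C, signal read repeatedly through 40 h.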

[7] = qHTS RealTime-Glo MT Cell Viability Assay in HepG2 cells - 0 hour (AID 1224889); further: nearly all actives have a fitted effect of over 50% in size
In short: as §2

[8] = A CellTox Green Cytotoxicity Assay to monitor cytotoxicity in HepG2 cells - 8 hour (AID 1224890); further: nearly all actives have a fitted effect of over 45% in size
In short: as §1

[9] = qHTS assay to identify small molecule antagonists of the estrogen receptor alpha (ER-alpha) signaling pathway using the BG1 cell line in the presence of 0.1 nM 17-beta-estradiol - cell viability counter screen (AID 1259241); further: nearly all actives have a fitted effect of over 40% in size; further: potency means the concentration at half of the fitted maximal effect
In short: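 Following 5 days in phenol red-free medium with charcoal-stripped serum, VM7Luc4E2 cells received test compounds alongside 0.1 nM 17beta-estradiol (final) at 37C for 22 hr. Live cells were then quantified via protease-substrate fluorescence.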

[10] = qHTS assay to identify small molecule antagonists of the androgen receptor (AR) signaling pathway using the MDA cell line in the presence of 0.5 nM R1881 - cell viability counter screen (AID 1259242); further: nearly all actives have a fitted effect of over 45% in size
In short: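 Concentration-response screen of compounds for toxicity in MDA-kb2 reporter cells: 16 hr at 37C with 0.5 nM R1881, endpoint live-cell protease fluorescence measured in the reporter wells.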

[11] = target: Androgen receptor (Homo sapiens) (UniProt P10275); assay: qHTS assay to identify small molecule antagonists of the androgen receptor (AR) signaling pathway using the MDA cell line in the presence of 0.5 nM R1881 (AID 1259243); further: nearly all actives have a fitted effect of over 50% in size; further: potency means the concentration at half of the fitted maximal effect
In short: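 With R1881 held at 0.5 nM (final), compound effects on MMTV-luciferase expression in MDA-kb2 cells were scored by luminescence after a 16 hr, 37C incubation.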

[12] = target: Estrogen receptor (Homo sapiens) (UniProt P03372); assay: qHTS assay to identify small molecule antagonists of the estrogen receptor alpha (ER-alpha) signaling pathway using the BG1 cell line in the presence of 0.1 nM 17-beta-estradiol (AID 1259244); further: nearly all actives have a fitted effect of over 50% in size
In short: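 Compounds were tested against 0.1 nM (final) 17beta-estradiol in VM7Luc4E2 cells, which express full-length ER-alpha and an ERE-luciferase reporter; luminescence was recorded following 22 h exposure.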

[13] = qHTS assay to identify small molecule HDAC inhibitors (AID 1259364); further: potency means the concentration at half of the fitted maximal effect;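 further: wild-type HCT-116 cells with endogenous class I/II HDAC activity; nearly all actives have a fitted effect of over 45% in size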
In short: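 Screening used wild-type human colon HCT-116 cells incubated overnight, dosed with compounds for 2 hours, and assayed with a homogeneous luminogenic HDAC I/II reagent for 30 minutes at room temperature.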

[14] = qHTS assay to identify small molecule HDAC inhibitors - cell viability counter screen (AID 1259365)
In short: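 HCT-116 wild-type, overnight attachment; 2hr drug exposure, 37C; CellTiter-Glo luminescent ATP readout after 30min RT.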

[15] = qHTS assay to identify small molecule agonists of the sonic hedgehog signaling (Shh) pathway - cell viability counter screen (AID 1259366); further: nearly all actives have a fitted effect of over 50% in size
In short: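 Compounds in DMSO were pin-transferred onto 3T3 Gli1-Luc cells that had settled 4hr; plates then stood 24hr at 37C and 5% CO2. One hour before the end, CellTiter-Fluor was added and fluorescence recorded.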

[16] = qHTS assay to identify small molecule antagonists of the sonic hedgehog signaling (Shh) pathway - cell viability counter screen (AID 1259367); further: nearly all actives have a fitted effect of over 55% in size; further: potency means the concentration at half of the fitted maximal effect
In short: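 CellTiter-Fluor signal in conditioned medium-stimulated 3T3 Gli1-Luc cells, 23 hr compound exposure, 37C.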

[17] = qHTS assay to identify small molecule agonists of the sonic hedgehog signaling (Shh) pathway (AID 1259368; calls by dose curve;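 further: NIH/3T3-derived 3T3Gli1-Luc cells carrying a stable Gli1-driven firefly luciferase reporter; series mostly up to about 92 µM; nearly all actives have a fitted effect of over 15% in size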)
In short: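 Hedgehog pathway agonism scored by increased firefly luciferase luminescence in 3T3Gli1-Luc cells treated 24 hr at 37 C; detection used a 30 min room-temperature reagent incubation.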

[18] = qHTS assay to identify small molecule antagonists of the sonic hedgehog signaling (Shh) pathway (AID 1259369; calls by dose curve; further: nearly all actives have a fitted effect of over 45% in size; further: potency means the concentration at half of the fitted maximal effect)
In short: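 NIH/3T3 stable Gli1-Luc clone, 2,000 cells/well, 4hr settle; cpd + conditioned medium 24hr; Luc reagent 30min RT; luminescence.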

[19] = qHTS assay to identify small molecule phospholipidosis (PLD) inducers (AID 1259344; active means well fitted curve in the direction sought with a large enough effect; an effect the other way counts as inactive or inconclusive)
In short: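 Accumulated phospholipid, stained red by LipidTOX during 24 h compound treatment of HepG2 cells at 37 C, is quantified from images as pit number and intensity, normalised per cell using Hoechst-stained nuclei.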

[20] = A CellTox Green Cytotoxicity Assay to monitor cytotoxicity in HEK293 cells - 8 hour (AID 1224884); further: nearly all actives have a fitted effect of over 35% in size
In short: as §3

Measured: Potency

Sequence of Estrogen receptor (Homo sapiens) (P03372 whole entry, looked up): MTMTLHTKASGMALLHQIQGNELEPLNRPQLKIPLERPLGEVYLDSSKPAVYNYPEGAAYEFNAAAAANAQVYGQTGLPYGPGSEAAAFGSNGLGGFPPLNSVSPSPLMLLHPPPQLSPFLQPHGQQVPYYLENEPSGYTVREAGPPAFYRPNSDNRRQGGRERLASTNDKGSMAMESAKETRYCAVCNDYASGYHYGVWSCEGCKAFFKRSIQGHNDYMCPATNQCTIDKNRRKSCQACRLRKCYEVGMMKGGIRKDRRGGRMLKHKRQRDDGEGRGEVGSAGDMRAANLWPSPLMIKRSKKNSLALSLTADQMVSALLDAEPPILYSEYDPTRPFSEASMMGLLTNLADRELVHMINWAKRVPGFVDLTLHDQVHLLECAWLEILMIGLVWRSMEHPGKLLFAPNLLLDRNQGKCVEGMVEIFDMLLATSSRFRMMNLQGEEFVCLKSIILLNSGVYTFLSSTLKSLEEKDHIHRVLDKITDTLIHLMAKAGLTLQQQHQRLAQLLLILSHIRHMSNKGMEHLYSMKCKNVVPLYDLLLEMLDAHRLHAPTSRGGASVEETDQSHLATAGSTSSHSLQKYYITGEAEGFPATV
Sequence of Androgen receptor (Homo sapiens) (P10275 whole entry, looked up): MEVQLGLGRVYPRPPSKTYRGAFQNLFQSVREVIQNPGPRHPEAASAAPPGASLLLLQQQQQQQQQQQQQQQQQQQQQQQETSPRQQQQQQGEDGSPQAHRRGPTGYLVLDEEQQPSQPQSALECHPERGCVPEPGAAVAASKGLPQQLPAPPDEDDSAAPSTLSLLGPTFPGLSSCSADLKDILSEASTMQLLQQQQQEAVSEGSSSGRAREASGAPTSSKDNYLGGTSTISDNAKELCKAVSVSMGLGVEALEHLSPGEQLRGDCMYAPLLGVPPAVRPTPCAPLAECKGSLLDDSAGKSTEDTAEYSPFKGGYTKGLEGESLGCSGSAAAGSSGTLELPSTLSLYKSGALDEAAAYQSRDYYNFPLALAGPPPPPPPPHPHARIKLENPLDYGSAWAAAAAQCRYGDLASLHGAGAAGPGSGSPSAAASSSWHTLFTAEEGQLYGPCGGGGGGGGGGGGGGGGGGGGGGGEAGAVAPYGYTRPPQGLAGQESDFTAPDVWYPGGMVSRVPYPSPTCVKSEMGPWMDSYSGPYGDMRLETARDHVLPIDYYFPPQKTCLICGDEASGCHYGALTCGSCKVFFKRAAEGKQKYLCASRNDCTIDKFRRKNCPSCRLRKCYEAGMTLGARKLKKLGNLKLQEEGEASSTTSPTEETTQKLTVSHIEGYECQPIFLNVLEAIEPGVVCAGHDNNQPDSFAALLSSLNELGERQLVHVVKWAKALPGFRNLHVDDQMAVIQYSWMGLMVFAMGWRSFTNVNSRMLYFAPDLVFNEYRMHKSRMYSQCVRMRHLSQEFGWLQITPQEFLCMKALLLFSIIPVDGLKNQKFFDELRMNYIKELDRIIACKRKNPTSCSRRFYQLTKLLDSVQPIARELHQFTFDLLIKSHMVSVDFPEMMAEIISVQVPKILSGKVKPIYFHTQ

Cc1cc(S(=O)(=O)O)c(N)cc1Cl
not listed: [19] | [20]
inactive: all other assays above

CCOC(=O)[C@H](CCc1ccccc1)N[C@@H](C)C(=O)N1Cc2cc(OC)c(OC)cc2C[C@H]1C(=O)O
not listed: [11] | [20]
inactive: all other assays above

CCCCNc1cc(C(=O)O)cc(S(N)(=O)=O)c1Oc1ccccc1
not listed: [4] | [6] | [8] | [11] | [12] | [20]
inactive: all other assays above

CC/C=C\CCOC(=O)C(C)C
not listed: [11] | [12] | [19] | [20]
inactive: all other assays above

CC(C)=CCC[C@](C)(O)[C@@H]1CC=C(C)CC1
active: [2] 43.6 µM
not listed: [3] | [4] | [8] | [11] | [12] | [19]
inactive: all other assays above

C=CCc1cc(OC)c(O)c(C(=O)NCCO)c1
not listed: [11] | [12] | [20]
inactive: all other assays above

CN1CCN(c2c(F)cc3c(=O)c(C(=O)O)cn(CCF)c3c2F)CC1
active: [6] 5.35 µM
not listed: [5] | [11] | [12] | [20]
inactive: all other assays above

CCCCCOc1ccc(C2SC(=O)NC2=O)cc1OCC (stereo not drawn)
not listed: [1] | [2] | [4] | [6] | [8] | [20]
inactive: all other assays above

O=C(Cl)c1cccc([N+](=O)[O-])c1
not listed: [3] | [11] | [17] | [19] | [20]
inactive: all other assays above

CCCCCCOc1ccc(N)cc1
active: [5] 19.5 µM
not listed: [2] | [4] | [6] | [11] | [13] | [18] | [19]
inactive: all other assays above

C=CCCCCCCCCO
not listed: [2] | [4] | [11] | [19]
inactive: all other assays above

CCN(CC)CCOc1ccc(Cc2ccccc2)cc1
not listed: [2] | [4] | [5] | [11] | [12] | [18]
inactive: all other assays above

CC[C@H]1CC[C@H](NCc2cc3c(cc2OC)[C@H]2C[C@H]2C(=O)N3C)[C@H](c2ccccc2)N1
active: [16] 8.63 µM | [18] 4.33 µM
inactive: [1] | [20] | [3] | [6] | [7] | [8] | [10] | [13] | [14] | [17]

CCOC(=O)C1CC(=O)C(=C(O)C2CC2)C(=O)C1 (stereo not drawn)
not listed: [3] | [11] | [19] | [20]
inactive: all other assays above

CCCCCCCCc1ccc(S(=O)(=O)O)cc1
inactive: [1] | [20] | [3] | [7] | [8] | [9] | [10] | [13] | [14] | [15] | [16]

CCCCCCCCCC#N
active: [16] 60.8 µM | [18] 24.2 µM
not listed: [3] | [4] | [11] | [12] | [15] | [19] | [20]
inactive: all other assays above

CCc1cc2cc(OC)c(OC)cc2c(Cc2ccccc2)n1
active: [4] 16.9 µM | [5] 16.9 µM | [11] 4.22 µM
not listed: [1] | [2] | [3] | [8] | [12] | [18] | [19]
inactive: all other assays above

CCCCCCCCCCCCCCCCOP(=O)([O-])OCC[N+](C)(C)C
not listed: [2] | [8] | [11] | [12]
inactive: all other assays above

CC/C=C\CCOC(=O)CCCCC
not listed: [1] | [3] | [7] | [8] | [11] | [19] | [20]
inactive: all other assays above

CN(C)CCOc1ccccc1Cc1ccccc1
inactive: [20] | [3] | [4] | [5] | [7] | [9] | [10] | [13] | [14] | [15] | [16]

Nc1ccc(Oc2ccc(N)c(N)c2)cc1
inactive: [1] | [20] | [8] | [10] | [14] | [16] | [18]
active: [9] 48.6 µM | [13] 30.6 µM

CC(=O)Oc1cc(C(C)C)c(OCCN(C)C)cc1C
not listed: [3] | [4] | [5] | [11] | [12] | [20]
inactive: all other assays above
